The values that follow come from the supplement of paper PMC3484114.

Molecules are shown by their SMILES. ± gives the standard deviation.

The test system of the experiment is OVCAR-3-derived ovarian cancer stem-like cells (spheroids). Description: cell growth relative to untreated control; higher = more growth (less inhibition). The conditions noted are these: 2.29 µM; 96 h. The method, boiled down:
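Stem-like cells derived from OVCAR-3 spheroids were dissociated with trypsin and seeded at 50,000 cells/mL in stem cell medium in ultra-low attachment 96-well plates, then preincubated for 24 h. Each compound was added at 2.29 uM to 4 replicate wells and left for 96 h at 37°C, 5% CO2. Viability came from TOX8 resazurin fluorescence (ex 560/em 590 nm) read after 4 h. Percent growth was expressed relative to untreated wells, after blank subtraction and removal of outliers by the Grubbs test.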

`O=C(c1nc2ccc(Cl)cc2[nH]c1=O)C(O)c1ccc2c(c1)OCO2` (stereo not drawn) yielded a cell growth of 109 ± 61%. Consider `COc1cccc2c1C(=O)c1c(O)c3c(c(O)c1C2=O)C[C@@](O)(C(C)=O)C[C@@H]3O[C@@H]1C[C@@H](N(C)C)[C@@H](O)[C@@H](C)O1`, for which the cell growth amounted to 26.5 ± 25%. Regarding `COc1cc2c(cc1Oc1ccc(OC)c3c1CC1c4c(cc(OC)c(OC)c4-3)CCN1C)CC1c3c(cc(OC)c(OC)c3-2)CCN1C` (stereo not drawn), the cell growth was 101 ± 11%. For the compound `O=C(N=Nc1c(O)[nH]c2c(Cl)cc(Cl)cc12)c1ccccc1O`, the cell growth was 93.1 ± 22%. `COc1cc(OC)c2c(C)cc(=O)oc2c1` returned a cell growth of 108 ± 32%. Under `CN(C)c1ccc(/C=C2\CCc3ccccc3C2=O)cc1Br` stands 91.4 ± 12%; under `CC(=O)C(N1CCCCC1)C(O)(C(F)(F)F)C(F)(F)F` (stereo not drawn), 107 ± 38%. Regarding `Nc1ccc(S(=O)(=O)Nc2cnc3c(Cl)cccc3n2)cc1`, the cell growth is 100 ± 15%. Compound `COc1ccc(OC)c(-c2cc(=O)c3c(OC)c(OC)c(OC)c(OC)c3o2)c1` came in with a cell growth of 128 ± 50%. Compound `Cc1ccc2ccc3ccc(C)nc3c2n1` displayed a cell growth of 18.5 ± 10%. `C[C@@H]1C[C@H]2OC(=O)[C@@]3(C)CCC[C@@](C)([C@@H]23)[C@@]1(O)CCc1ccoc1` had a cell growth of 59.6 ± 12%.

Compound `O=C(CC(=O)c1ccccc1)CC(O)(c1ccccc1)c1ccccc1` registered a cell growth of 124 ± 18%. `CN(C)CCCCN1CCc2c(n(C)c3ccccc23)C1=O`: the cell growth amounted to 101 ± 13%. With `O=S1(=O)CCN(c2ccccc2CC(c2c[nH]c3ccccc23)c2c[nH]c3ccccc23)CC1`, the cell growth turned out to be 104 ± 24%. Next, `Cc1ccc2c(ccc(C=Cc3ccc(O)c4ncccc34)[n+]2C)c1`: 23.7 ± 4.7%. Next, `N#CC1=C(N)Oc2c(ccc3cccnc23)C1c1ccccc1` (stereo not drawn): 57.8 ± 17%; `COc1cc(/C=C(\OC(C)=O)c2ccc3c(c2)OCO3)cc(OC)c1OC`: 162 ± 58%. Next, `CC(=O)OCc1c2ccccc2c(C)c2c1cc(F)c1ccccc12`: 85.4 ± 9.4%; `C1CN(c2nnc(N3CCC3)nn2)C1`: 104 ± 18%. `Cc1c2cnccc2c(C)c2c1c1ccccc1n2CCOC(=O)c1ccccc1` came in with a cell growth of 127 ± 35%.

Take `Cc1c(Cl)cccc1NC(=O)CC1Sc2ccccc2NC1=O` (stereo not drawn): the cell growth was found to be 116 ± 8.3%. Take `O=C1c2ccccc2C(=O)c2c(NCCNCCO)ccc(O)c21`: the cell growth was 67.2 ± 44%.

Regarding `O=[N+]([O-])c1cc(C(F)(F)F)cc([N+](=O)[O-])c1CCl`, the cell growth is 38.4 ± 11%. As to `COC1=C(N)C(=O)c2nc(C)ccc2C1=O`, the cell growth was 125 ± 79%.

For `CCCCOc1ccc(NC(N)=Nc2ccc(Cl)cc2)cc1`, the cell growth was determined as 124 ± 20%. With `COc1cc(/C=C(\C)c2ccc3c(c2)OCO3)cc(OC)c1OC`, the cell growth worked out at 162 ± 21%. On to `O=C(O)CC(NC(=O)CP(=O)(O)O)C(=O)O` (stereo not drawn), for which the cell growth amounted to 106 ± 16%. Next, `CC(C)CCCC(=O)CCCCCCC(=O)CCN(O)C(=O)C(N)CO` (stereo not drawn): 136 ± 15%. Compound `COc1ccc(/C=C2\CCc3ccccc3C2=O)cc1OC` displayed a cell growth of 95.7 ± 11%. In the case of `COC(=O)C1CCC(=O)N1C(c1ccc(OC)cc1)c1cc(OC)c(OC)c(OC)c1` (stereo not drawn), the cell growth is 18.5 ± 9.1%. Under `O=C1NC(=O)[C@H]2[C@H]3C=C[C@@H]([C@@H]12)[C@@H]1[C@H]2C(=O)NC(=O)[C@H]2[C@H]31` stands 121 ± 29%.

Regarding `Cc1ccc(S(=O)(=O)ON=C2CC(c3ccccc3)N(C)C(c3ccccc3)C2)cc1` (stereo not drawn), the cell growth was 96.7 ± 22%.

`COc1cc(O)c(Cc2ccccc2O)c(O)c1C(=O)CCc1ccccc1` showed a cell growth of 86.8 ± 30%.

Compound `Cc1cccc(Cl)c1NC(=O)/C=C/c1ccccc1` gave a cell growth of 102 ± 14%. `O=C(NCCCCCCCCNC(=O)c1cccc2ccccc12)c1cccc2ccccc12`: the cell growth was 80.8 ± 18%. On to `COc1ccc2nc(NC(=O)C(=O)CC(=O)c3ccc(Cl)cc3)sc2c1`, for which the cell growth is 109 ± 40%. As for `COc1ccccc1/C=C1\Sc2scc(-c3cccc([N+](=O)[O-])c3)[n+]2C1=O`, the cell growth is 128 ± 18%.

On to `O=C(CC(=O)C(F)(F)F)c1csc2ccccc12`, for which the cell growth was 93.5 ± 13%. For the compound `COc1ccc(O)cc1`, the cell growth came to 62.6 ± 18%. On to `O=C1C(C(O)(C(F)(F)F)C(F)(F)F)CCC1C(O)(C(F)(F)F)C(F)(F)F` (stereo not drawn), for which the cell growth was determined as 104 ± 18%.

In the case of `O=C1NC(c2cccc3ccccc23)Nc2ccccc21` (stereo not drawn), the cell growth amounted to 34.9 ± 6.6%. Consider `Cc1c(Cl)ccc2c1NC(=O)C2(O)C(C(=O)c1ccccc1)c1ccccc1` (stereo not drawn), for which the cell growth was 107 ± 48%. `Nc1cc2[nH]cnc2c(=O)[nH]1` gave a cell growth of 77.1 ± 7.5%. For the compound `Nc1nc(SCc2ccccc2Cl)c2ncn(C3OC(CO)C(O)C3O)c2n1` (stereo not drawn), the cell growth was determined as 177 ± 61%. For the compound `CN(C)c1ccc(/C=C/C(=O)[O-])cc1.CN(C)c1ccc(/C=C/C(=O)[O-])cc1.[Cu+2]`, the cell growth worked out at 97.6 ± 39%. Consider `CC1=C(O)c2ccccc2C(=O)C1=O`, for which the cell growth was 91.9 ± 56%. `CC(CN(C)C)C(=O)c1ccccc1C(=O)O` (stereo not drawn) returned a cell growth of 92.7 ± 31%. For `Cc1cc(-c2nc3ccccc3s2)ccc1N`, the cell growth amounted to 73.6 ± 9%. In the case of `COc1cc(NS(C)(=O)=O)ccc1Nc1c2ccccc2nc2ccccc12`, the cell growth was 41.4 ± 12%. Compound `CCCCn1c2c(n(CCCC)c1=S)-c1c(n(CCCC)c(=S)n1CCCC)SSSS2` yielded a cell growth of 27.2 ± 5.8%. `Nc1ncnc2c(C3OC(CO)C(O)C3O)[nH]nc12` (stereo not drawn) registered a cell growth of 23.9 ± 5.3%. Turning to `O=c1c(O)c(-c2ccc(O)c(O)c2)oc2cc(O)ccc12`, the cell growth was 94.3 ± 22%.

On to `CCCCCC/C=C\CCCCCCCCCc1cccc(OC)c1O`, for which the cell growth turned out to be 115 ± 69%.
